Source: PubChem
ERK EGF inh = blocks ERK signaling stimulated by EGF | HEK293-V1b, EGF-stimulated phospho-ERK AlphaScreen | AID 1454 | Potency, µM (series often up to 11.5 µM), most hits filed as inhibitors | 130,000 tested, 0.41% active; active = well fitted inhibition curve with a large enough effect; also: nearly all actives have a fitted effect of over 55% in size
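In this qHTS, HEK293 cells with stable type-1 vasopressin (V1b) receptor were exposed to compound at 37C for 30 min, stimulated 5 min with EGF at 25 nM, lysed, and probed for phospho-ERK by AlphaScreen.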
Large screens that a line does not name were inactive; ! = not confirmed by another sample. The sample as a whole holds a higher share of hits than the screen did.

CCC1CN2CCc3cc(OC)c(OC)cc3C2CC1CC1NCCc2cc(OC)c(OC)cc21 (stereo unspecified)	none
C[C@@H]1OC(OC2C(OC3CC[C@@]4(C)C5CC=C6C7CC(C)(C)CC[C@@]7(C(=O)O)CCC6(C)C5(C)CCC4[C@]3(C)CO)OCC(O)C2O)C(O)C(O)C1O (stereo partly specified)	ERK EGF inh 28µM
CNc1ccc2oc(C[C@H]3O[C@]4(CC[C@H]3C)O[C@H]([C@H](C)C(=O)c3ccc[nH]3)[C@H](C)C[C@H]4C)nc2c1C(=O)O	none
CC[n+]1c(/C=C/C=C/c2ccc(N(C)C)cc2)sc2ccccc21	ERK EGF inh 16µM
CCCc1cc2c(n1Cc1ccco1)C(C)C1CN(C(=O)c3ccccc3)C(C)(C(=O)OC)C21 (stereo unspecified)	none
C=C(CO)CC1CC(O)[C@]2(C)OC3CC4OC5C[C@]6(C)O[C@]7(C)CCC8OC9C[C@]%10(C)OC%11C(C)=CC(=O)OC%11CC%10OC9C[C@@H](C)C8OC7CC6O[C@]5(C)C/C=C\C4OC3CC2O1 (stereo partly specified)	none
C[CH2][Hg][S]c1ccccc1C(=O)O	ERK EGF inh 32µM
CC1=C(O)C(=O)C=C2C1=CC=C1[C@]2(C)CC[C@@]2(C)C3C[C@](C)(C(=O)O)CC[C@@]3(C)CC[C@@]12C (stereo partly specified)	ERK EGF inh 16µM
CC[C@H](Oc1ccc(Cl)cc1)C(=O)OC1C[C@H]2CC[C@@H](C1)N2C (stereo partly specified)	none
Clc1ccc(C2=CCC[C@H]3CC[C@@H]2N3)cn1	none
COC(=O)[C@]1(C)CC[C@@]2(C)CC[C@@]3(C)C4=CCc5c(cc(O)c(O)c5C)[C@]4(C)CC[C@@]3(C)C2C1 (stereo partly specified)	none
Cc1ccc(/C=C2\C(=O)NC(=S)N(c3ccccc3F)C2=O)s1	ERK EGF inh 20µM
CCCCC/C=C\C/C=C\C/C=C\CCCCC(=O)NCCO	none
CNc1ccccc1C(=O)O	none
C/C(O)=C(/C#N)C(=O)Nc1cc(Br)ccc1Br	none
C[C@H](CCC(=O)O)[C@H]1CC[C@@H]2[C@H]3CC[C@H]4C[C@H](O)CC[C@]4(C)[C@@H]3CC[C@@]21C	none
CC(=O)C1=C(O)[C@@H]2[C@@H]3c4c[nH]c5cccc(c45)C[C@@H]3C(C)(C)N2C1=O	none
C[C@@]12CC[C@H]3[C@@H](CCC4=CC(=O)CC[C@]43C)[C@H]1CC[C@H]2C(=O)CO	none
CN1C[C@@H](C(=O)N[C@@]2(C)O[C@]3(O)C4CCCN4C(=O)[C@@H](Cc4ccccc4)N3C2=O)C=C2c3cccc4[nH]cc(c34)C[C@@H]21 (stereo partly specified)	none
C/C=C1\C[N@@+]2(C)CC[C@@]34C(=C(C=O)[C@H]1C[C@H]32)Nc1ccccc14	none
CC(=O)[C@H]1CC[C@H]2[C@@H]3CCC4=CC(=O)CC[C@]4(C)[C@H]3CC[C@]12C	ERK EGF inh 14µM!
CCOC(=O)C1CCN(/C=C2/C(=O)NC(=S)N(c3ccccc3F)C2=O)CC1	none
O=C1/C(=C\c2ccccc2)C[C@@]2(O)[C@H]3Cc4ccc(O)c5c4[C@@]2(CCN3CC2CC2)[C@@H]1O5	none
CN(N=O)c1ccc(O)c(O)c1	none
O=c1ccc2cc(OC3OC(CO)C(O)C(O)C3O)c(O)cc2o1 (stereo unspecified)	none
CC(C)n1c(O)c(C2c3cc(Cl)ccc3Oc3[nH]c(=O)n(C(C)C)c(=O)c32)c(=O)[nH]c1=O (stereo unspecified)	ERK EGF inh 3.2µM
C=C(COC(C)=O)CC1CC(O)[C@]2(C)OC3CC4OC5C[C@]6(C)O[C@]7(C)CCC8OC9C[C@]%10(C)OC%11C(C)=CC(=O)OC%11CC%10OC9C[C@@H](C)C8OC7CC6O[C@]5(C)C/C=C\C4OC3CC2O1 (stereo partly specified)	none
CC(=O)[O][Hg][c]1ccccc1	ERK EGF inh 14µM
CN[C@@H]1C[C@H](c2ccc(Cl)c(Cl)c2)c2ccccc21	none
O=C1Nc2ccccc2C2(CCN(CCc3ccc(C(F)(F)F)cc3)CC2)O1	ERK EGF inh 32µM
COC(=O)C12C/C=C\Cc3ccccc3[C@@H]1CNC2=O (stereo partly specified)	none
CCCc1cc2c(n1CCO)C(C)C1CN(C(=O)c3ccccc3)C(C)(C(=O)OC)C21 (stereo unspecified)	none
Cc1ccc(/C=C2\C(=O)NC(=S)N(c3ccc(F)cc3)C2=O)s1	none
NCC(=O)c1ccccc1	none
Cl.Cl.Cl.Cl.Cl.Cl.N.N.N.N.NNNNN.NNNNN.O.O.[Ru].[Ru].[Ru]	none
CN(C)c1ccc(/C=C/c2cc[n+](C)c3ccccc23)cc1	none
O=C(O)Cc1cccnc1C(=O)O	none
COc1cc2c(cc1OC)[C@@H]1C(=O)c3ccc4oc(C(C)C)cc4c3OC1CO2 (stereo partly specified)	none
CC(=O)c1c(O)n(-c2cccc(Cl)c2)c(=O)[nH]c1=O (tested in a mixture with another compound)	none
CC(=O)[C@@H]1CC[C@@H]2[C@@H]3CCC4=CC(=O)CC[C@@]4(C)[C@H]3CC[C@]21C	none
COc1ccc(CNC(=O)/C=C\c2ccc3[nH]cc(CCN(C)C)c3c2)cc1	none
CC(C)=CCCC1(C)C=Cc2c(O)c3c(c(CC=C(C)C)c2O1)OC12C(=CC4CC1C(C)(C)OC2(C/C=C(/C)C(=O)O)C4O)C3=O (stereo unspecified)	none
CC(C)COC(=O)c1ccccc1C(=O)OCC(C)C	none
C[C@@]12C=CC(=O)C=C1CCC1C2CC[C@]2(C)C(=O)CCC12 (stereo partly specified)	none
CC(C)=CCCC1(C)C=Cc2c(O)c3c(c(CC=C(C)C)c2O1)OC12C(=CC4CC1C(C)(C)OC2(C/C=C(/C)C(=O)O)C4=O)C3=O (stereo unspecified)	ERK EGF inh 16µM
O=c1c(O)c(-c2ccc(O)c(O)c2)oc2c(O)c(O)cc(O)c12	none
C=C(C=O)CC1CC(O)[C@]2(C)OC3CC4OC5C[C@]6(C)O[C@]7(C)CCC8OC9C[C@]%10(C)OC%11C(C)=CC(=O)OC%11CC%10OC9C[C@@H](C)C8OC7CC6O[C@]5(C)CC5OC5C4OC3CC2O1 (stereo partly specified)	ERK EGF inh 35µM
COC(C)C(O)(C(=O)OC1=CCN2CC[C@H](O)[C@H]12)C(C)C (stereo partly specified)	none
c1cc2c(cc1[C@H]1OC[C@@H]3[C@H]1CO[C@H]3c1ccc3c(c1)OCO3)OCO2	none
CC(C)CCCC1(C)C=Cc2c(O)c3c(c(CCC(C)C)c2O1)OC12C(CC4CC1C(C)(C)OC2(CCC(C)C(=O)O)C4O)C3=O (stereo unspecified)	none
C[C@@]12CC(c3ccoc3)OC(=O)C1CC[C@@]1(C)C2C2C=C[C@@]1(O)C(=O)O2 (stereo partly specified)	none
C=C1[C@@H](O)C2C=CC[C@H](C)C(=O)[C@@](C)(O)C=C[C@@H](OC(C)=O)[C@@]23C(=O)N[C@H](Cc2ccccc2)[C@@H]3[C@@H]1C (stereo partly specified)	none
CC(C)OP(=O)(O)NC(=O)c1ccccc1	none
COC1=C[C@H]2[C@H]3Cc4ccc(OC)c(O)c4[C@@]2(CCN3C)CC1=O	none
C[C@]12CC[C@@H](O)CC1CCC1C2CC[C@]2(C)C(=O)CC[C@@H]12 (stereo partly specified)	none
